From PubChem
This is a sample that favours compounds with a hit; in the whole collection about 17% have one here.
ClpP mod – qHTS Assay for Activators of ClpP | purified B. subtilis ClpP, FRET peptide cleavage, 20 min | Potency, µM (doses to about 57.5 µM), for the others: at the top dose activity change, negative = active | actives 1.9% (n = 340,000); active means well fitted falling curve with a large enough effect; inconclusive means small, poorly fitted or top-dose-only effect; inactive means no such curve, though single readings can be large or run the other way; further: the source files actives as falling curves though it sought activators and does not explain the sign; nearly all actives have a fitted effect of over 65% in size
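FRET quenching reversal measured ClpP activation: 10 microg/mL B. subtilis ClpP at pH 8 with the FRET-FV decapeptide, read at 430 nm after 320 nm excitation. The 20-min minus 0-min signal was scaled between DMSO/no-enzyme wells and ADEP (5.8 microM final).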
DT40 TDP1 no CPT – qHTS for Inhibitors of human tyrosyl-DNA phosphodiesterase 1 (TDP1): qHTS in cells in absence of CPT | Potency, µM (doses to about 46.2 µM), inactives show top-dose activity change, negative = growth inhibition, actives largely listed as inhibitors | DT40 Tdp1-/- hTDP1 cells, no CPT, ATP luminescence, 48 h | actives 15% (n = 420,000); further: on the % scale 0 is the no-effect control and ±100 the full control effect; nearly all actives have a fitted effect of over 55% in size
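A cellular qHTS used chicken DT40 cells lacking endogenous Tdp1 but carrying stably transfected human TDP1. Compounds were applied without camptothecin, and cell growth kinetics were judged by ATP-dependent luminescence after ≥48 hr.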
TDP1 inh – qHTS Assay for Inhibitors of Tyrosyl-DNA Phosphodiesterase (TDP1); actives 0.28% (n = 350,000); AID 485290, 2010; Tyrosyl-DNA phosphodiesterase 1 (Homo sapiens), Q9NUW8; Potency, µM (doses to about 130 µM), for inactives: at the top dose activity change, negative = inhibition, hits mostly inhibitors; recombinant TDP1, AlphaScreen DNA substrate cleavage; further: on the % scale 0 is the no-effect control and ±100 the full control effect; nearly all actives have a fitted effect of over 40% in size
Target sequence (Q9NUW8 whole entry, looked up): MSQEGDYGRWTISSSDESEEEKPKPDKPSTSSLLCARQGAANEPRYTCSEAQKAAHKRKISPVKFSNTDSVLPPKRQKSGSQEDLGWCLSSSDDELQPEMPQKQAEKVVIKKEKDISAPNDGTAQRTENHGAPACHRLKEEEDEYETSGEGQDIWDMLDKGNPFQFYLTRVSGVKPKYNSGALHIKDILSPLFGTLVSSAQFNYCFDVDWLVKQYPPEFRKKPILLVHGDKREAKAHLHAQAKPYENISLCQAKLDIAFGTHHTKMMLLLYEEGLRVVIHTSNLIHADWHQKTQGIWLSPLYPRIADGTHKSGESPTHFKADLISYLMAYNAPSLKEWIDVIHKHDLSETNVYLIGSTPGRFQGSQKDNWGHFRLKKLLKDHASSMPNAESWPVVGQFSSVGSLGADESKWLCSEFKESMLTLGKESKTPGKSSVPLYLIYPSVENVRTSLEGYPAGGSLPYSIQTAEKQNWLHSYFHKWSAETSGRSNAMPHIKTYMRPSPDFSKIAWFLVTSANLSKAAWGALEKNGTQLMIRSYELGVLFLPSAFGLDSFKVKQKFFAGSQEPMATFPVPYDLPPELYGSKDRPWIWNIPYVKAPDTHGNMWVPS
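Recombinant human Tdp1 (E. coli-expressed, 1 nM final) preincubated with compounds 15 min at room temperature, then 5'-biotin/3'-phosphotyrosine-FITC DNA substrate (15 nM final) added for 5 min. AlphaScreen beads (10 ug/ml final) added 10 min; cleavage lowers signal.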
TDP1 cell CPT – qHTS for Inhibitors of human tyrosyl-DNA phosphodiesterase 1 (TDP1): qHTS in cells in presence of CPT. AID 686979, 2013. chicken DT40 Tdp1-/-;hTDP1 cells + 20 nM CPT, ATP luminescence, 48 h. Potency, µM (series often up to 46.2 µM), inactives show at the highest dose activity change, negative = growth inhibition, usual class: inhibitors. actives 12% (n = 420,000); further: on the % scale 0 is the no-effect control and ±100 the full control effect; nearly all actives have a fitted effect of over 55% in size
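Chicken DT40 Tdp1-/- cells stably complemented with human TDP1 were seeded at 400 cells/well in medium containing 20 nM camptothecin, exposed to pin-transferred compounds, and grown at 37 °C for at least 48 hr. Viability was read as ATP luminescence.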
An asterisk follows results filed as active; ? = inconclusive; . = no result shown; [ ] = another dose, or the depositor's remark. Unless noted, the call rests on the fitted dose curve; in most records, active means well fitted curve in the direction sought with a large enough effect; inconclusive means small, poorly fitted or top-dose-only effect, or another doubt; inactive means no such curve, though single readings can be large; an effect the other way counts as inactive or inconclusive. Potency means the concentration at half of the fitted maximal effect.

SMILES	ClpP mod	DT40 TDP1 no CPT	TDP1 inh	TDP1 cell CPT
COc1cc(CC(=O)Nc2ccc3nc(C)sc3c2)cc(OC)c1OC	-0.2%	?	-2.7%	-21.0%
COc1ccc(NCc2cccn2-c2nnc(N3CCCCC3)s2)cc1OC	-1.7%	16.4µM*	3.2%	?
CCC(CO)Oc1cc(NCc2ccc(C)cc2)c2ncn(C(C)C)c2c1 (stereo not drawn)	-4.4%	?	10.3%	?
O=S(c1ccc2ccccc2c1)c1cnns1 (stereo not drawn)	1.0%	2.59µM*	-5.2%	1.03µM*
COC(=O)c1ccc2c(=O)n(CCCCCC(=O)NCc3ccccc3)c(=O)[nH]c2c1	?	-17.9%	4.4%	-18.2%
CC(=O)Nc1ccc(S(=O)(=O)N2CCN(S(=O)(=O)c3c(F)cccc3F)CC2)cc1	.	.	-0.2%	.
Cc1nn(C)c(C(=O)Nc2ccc(S(=O)(=O)NC34CC5CC(CC(C5)C3)C4)cc2)c1Br	0.1%	23.1µM*	6.7%	20.6µM*
O=S1(=O)N=C(Oc2ccc(-c3ccccc3)cc2)c2ccccc21	.	.	1.6%	.
COC(=O)CCC(C)C1CCC2C3CCC4CC(O)CCC4(C)C3CC(O)C12C (stereo not drawn)	0.8%	20.6µM*	.	13µM*
COc1cccc(NC(=O)N(CCC(C)C)C2CCN(C(C)C)CC2)c1	1.3%	?	0.0%	-5.5%
COc1ccc(C(CNC(=O)c2ccc(-c3ccccc3Cl)o2)N2CCOCC2)cc1 (stereo not drawn)	3.9%	16.4µM*	5.7%	23.1µM*
O=c1c(-c2ccccc2)nc2cncnc2n1Cc1ccc(F)cc1	.	20.6µM*	.	?
Cc1ccn2c(NCc3ccccc3)c(-c3cccs3)nc2c1	.	23.1µM*	5.1%	16.4µM*
O=C(O)C1C(c2ccccc2)c2ccccc2C(O)C1CO (stereo not drawn)	.	?	.	-3.6%
CCCC(=O)NC(c1ccccc1Cl)c1c(O)ccc2ccccc12 (stereo not drawn)	?	?	2.3%	?
O=C(Nc1cccc(C(=O)N2CCCC2)c1)C1CCCCC1	1.2%	-19.4%	.	1.3%
O=C(CSc1nnc(CNC(=O)C23CC4CC(CC(C4)C2)C3)n1-c1ccc(F)cc1)Nc1ccc(F)cc1	1.3%	?	0.6%	?
NS(=O)(=O)c1ccc(CCNC(=O)C2CCCN2C(=O)c2cccs2)cc1 (stereo not drawn)	-1.8%	5.2%	.	5.2%
CCc1cccc(C)c1NC(=S)NCc1ccc2[nH]c(C)cc2c1	-3.2%	18.4µM*	11.0%	23.1µM*
CCN1CCN(C(=O)C2CCCN(S(=O)(=O)c3cc(Cl)ccc3Cl)C2)CC1 (stereo not drawn)	-4.7%	-18.5%	3.1%	-21.9%
Cc1ccc(C(C)C)c(OCc2ccc(C(=O)N/N=C/c3ccc(O)c(O)c3)cc2)c1	-11.1%	2.06µM*	0.0%	2.31µM*
C=CCNc1nc(NCCOC)c2sc(-c3ccccc3)cc2n1	-23.1%	13µM*	.	?
CC1CN(S(=O)(=O)c2cccc(C(=O)N=c3sccn3C)c2)CC(C)O1 (stereo not drawn)	-3.3%	?	0.2%	18.4µM*
Cc1ccccc1C(=O)Nc1ccccc1C(=O)NCc1ccccc1	1.2%	18.4µM*	-2.1%	?
COc1ccc(-c2ccc(CN3C(C)C(=O)N(Cc4cn(CCC5OCCCO5)nn4)CCS3(=O)=O)cc2)cc1 (stereo not drawn)	0.5%	18.4µM*	.	16.4µM*
SMILES	ClpP mod	DT40 TDP1 no CPT	TDP1 inh	TDP1 cell CPT
COc1ccc(NC(=S)N2CCN(C(c3ccccc3)c3ccccc3)CC2)c(OC)c1	.	18.4µM*	5.1%	14.6µM*
Cc1cccc2cc(CN(CCCN(C)C)C(=S)NCCc3ccccc3)c(=O)[nH]c12	-0.7%	16.4µM*	4.9%	20.6µM*
Cc1[nH]c2c(Br)cccc2c1[C@H]1[C@@H](CC#N)C1(C)C	1.2%	?	3.2%	16.4µM*
COc1ccc(OC)c(S(=O)(=O)Nc2cccc3ccc(O)cc23)c1	-17.7%	?	.	-4.5%
O=C(NC(=S)Nc1nc2ccccc2s1)c1cccs1	-1.9%	18.4µM*	3.4%	16.4µM*
CCc1ccc(NC(=S)NC2CCN(Cc3ccccc3)CC2)cc1	-5.7%	11.6µM*	4.2%	7.31µM*
COc1ccc(CC(=O)OCC(=O)NC2CCCCC2)cc1OC	-1.4%	0.5%	0.0%	2.9%
CCN(CC)C(=O)c1c(NC(=O)c2ccccc2F)sc2c1CCC(C(C)(C)C)C2 (stereo not drawn)	-11.6%	?	.	23.1µM*
CC(C)(C)C(=O)CSc1ncnc2c1cnn2Cc1ccccc1	.	14.6µM*	.	-11.0%
CCCS(=O)(=O)c1ncc(Cl)c(C(=O)N2CCN(c3ccc(OC)cc3)CC2)n1	0.1%	3.66µM*	4.7%	2.06µM*
O=C1COc2ccc(C(=O)COC(=O)CCSc3ccccc3)cc2N1	-1.5%	-11.2%	.	7.2%
Cc1cc(NC(=O)c2cc(-c3ccc(C)c(C)c3)nc3ccccc23)no1	12.6µM*	10.3µM*	2.6%	11.6µM*
Oc1ccc2ccccc2c1CN1CCN(c2ccccc2)CC1	?	-20.0%	4.5%	-3.1%
COc1cccc(CNC(=O)CC(c2ccc(C)cc2)N2Cc3ccccc3C2=O)c1 (stereo not drawn)	-0.7%	?	-2.8%	?
O=S(=O)(CC(CN1CCCCC1)N1CCCCC1)c1ccccc1 (stereo not drawn)	1.2%	4.61µM*	2.4%	7.31µM*
Cc1ccc(NC(=O)CC2Nc3cccc4cccc(c34)NC2=O)cc1 (stereo not drawn)	1.6%	6.51µM*	7.4%	?
S=C(NCCNC(=S)Nc1ccccc1)Nc1ccccc1	0.8%	-4.4%	.	-1.3%
Cc1cccc(C(=O)Oc2csc(=S)n2C(=O)c2cccc(C)c2)c1	0.3%	-21.4%	2.2%	8.0%
O=C(/C=C/c1ccccc1Cl)OCC(=O)N1CCCC1	1.0%	-9.0%	-5.0%	-4.6%
CC(=O)c1c(C)n(-c2ccccc2)c2ccc(O)cc12	2.9%	?	2.3%	-29.2%
O=C(CSCc1c(Cl)cccc1Cl)Nc1ccccc1C(=O)N1CCOCC1	-0.3%	20.6µM*	-3.6%	?
COc1ccc(CCNC(=O)c2nc(SCc3ccc(F)cc3)ncc2Cl)cc1OC	-3.9%	?	0.0%	20.6µM*
COc1cccc(N2CCN(C(=O)c3cccc(NC(=O)C4=C(C)OCCS4)c3)CC2)c1	-0.6%	?	.	?
COc1ccc(C(=O)Cn2c(C)nc([N+](=O)[O-])c2Br)cc1	-1.6%	23.1µM*	.	7.31µM*
CCOc1cc(CNC(=O)c2ccc3c(c2)NC(=O)C2CCCCN32)cc(OCC)c1OCC (stereo not drawn)	30.7%	?	6.5%	18.4µM*
